Consider 31 compounds from PubChem BioAssay (Tox21).

Values joined by “and” are separate entries in the source; they are usually repeats but may differ in a detail not shown here. Equal entries are not always repeated. Inconclusive results are not listed. Some compounds were tested as several samples or in several runs, with calls that do not always agree. Active and inactive are the calls of the source. Unless noted, calls follow the shape of the dose curve; as a rule, active = well fitted curve in the direction sought with a large enough effect in the repeat runs; inconclusive = weak or mixed curves; inactive = no such curve, though single readings can be large; an effect the other way counts as inactive or inconclusive.

Experiment [1] can be described thus: qHTS assay to identify aromatase inhibitors - cell viability counter screen (AID 743084;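 also: cells stimulated with testosterone during compound exposure; nearly all actives have a fitted effect of over 55% in size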; also: potency is read from the fitted curve at half-maximal effect). (qHTS replaces the single test concentration by a dilution series.)
The target of experiment [2] is Aryl hydrocarbon receptor (Homo sapiens) (UniProt P35869). The experiment is described as follows: qHTS assay to identify small molecule that activate the aryl hydrocarbon receptor (AhR) signaling pathway (AID 743085). Also: nearly all actives have a fitted effect of over 15% in size. Also: potency is read from the fitted curve at half-maximal effect.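 As to activation: HG2L7.5c1 human HepG2 liver cells with stably integrated DRE-driven firefly reporter; series mostly up to about 70 µM.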 In outline:
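HepG2 cells (HG2L7.5c1) stably carrying a firefly luciferase reporter driven by 20 dioxin responsive elements were exposed to compound for 24 h at 37C after a 5 h settling period; luminescence rise (ONE-Glo) indicated activation.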

Experiment [3] can be described thus: qHTS assay to identify small molecule that activate the aryl hydrocarbon receptor (AhR) signaling pathway - cell viability counter screen (AID 743086).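 Also: HepG2 liver cells carrying the AhR DRE luciferase reporter; series mostly up to about 70 µM; nearly all actives have a fitted effect of over 45% in size.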 Summed up: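 HepG2-AhR-luc (HG2L7.5c1) cells, 4000/well, were preincubated 5 h at 37C, exposed to compound in qHTS format for 24 hr at 37C, then given CellTiter-Fluor for 30 min; viability was read as fluorescence in the reporter wells.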

Experiment [4] can be described thus: qHTS assay to identify small molecule antagonists of the peroxisome proliferator-activated receptor gamma (PPARg) signaling pathway - cell viability counter screen (AID 743194). Also: nearly all actives have a fitted effect of over 55% in size. In outline:
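PPARg-UAS-bla HEK293H cells were plated, rested 5 h at 37 C, then treated with compounds plus rosiglitazone (50 nM final) for 17 h at 37 C; viability was then read by CellTiter-Glo luminescence after 30 min at room temperature.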

For experiment [5], the target named is Peroxisome proliferator-activated receptor gamma (Homo sapiens) (UniProt P37231). The experiment is described as follows: qHTS assay to identify small molecule antagonists of the peroxisome proliferator-activated receptor gamma (PPARg) signaling pathway (AID 743191; calls by dose curve; also: series mostly up to about 63 µM; nearly all actives have a fitted effect of over 30% in size). Summed up: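 GeneBLAzer PPARg UAS-bla HEK293H cells carrying a UAS-driven beta-lactamase reporter were plated at 3000 cells/well, preincubated 5 h at 37C, then given compound for 17 h at 37C; LiveBLAzer B/G FRET substrate was read after 1 h at room temperature.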
Peroxisome proliferator-activated receptor gamma (Homo sapiens), sequence (P37231 whole entry, looked up): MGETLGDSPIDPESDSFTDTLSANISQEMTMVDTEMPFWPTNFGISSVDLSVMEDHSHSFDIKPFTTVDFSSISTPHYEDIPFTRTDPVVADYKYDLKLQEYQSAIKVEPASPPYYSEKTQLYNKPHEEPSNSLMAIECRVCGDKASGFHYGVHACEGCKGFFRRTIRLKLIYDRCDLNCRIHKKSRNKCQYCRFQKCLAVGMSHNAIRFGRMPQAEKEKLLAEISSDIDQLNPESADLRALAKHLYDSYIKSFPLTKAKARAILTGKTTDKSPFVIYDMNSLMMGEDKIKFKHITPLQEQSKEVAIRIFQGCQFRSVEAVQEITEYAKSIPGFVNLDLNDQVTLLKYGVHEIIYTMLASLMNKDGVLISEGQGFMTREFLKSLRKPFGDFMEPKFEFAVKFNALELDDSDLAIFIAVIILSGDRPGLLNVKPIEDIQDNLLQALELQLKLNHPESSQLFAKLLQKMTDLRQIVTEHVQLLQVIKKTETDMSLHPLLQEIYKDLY

Experiment [6] in a line: qHTS assay for small molecule agonists of the antioxidant response element (ARE) signaling pathway (AID 743202; active = well fitted activation curve with a large enough effect in the signal ratio in the repeat runs, not every such curve was filed as active; the % refers to the signal ratio). In outline: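 Following a 16 h, 37 C exposure of reporter HepG2 cells (ARE-driven beta-lactamase, 2,000 cells/well) to compounds, FRET substrate was applied for 2 h at room temperature and fluorescence intensity recorded.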
Experiment [7] in a line: qHTS assay for small molecule activators of the heat shock response signaling pathway - cell viability counter screen (AID 743209). Also: nearly all actives have a fitted effect of over 50% in size. Also: potency is read from the fitted curve at half-maximal effect. In outline: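 Compounds dissolved in DMSO were added to overnight-plated HSE-bla HeLa cells and left 5 h at 37 C. Cell viability was quantified by luminescence using CellTiter-Glo.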
Experiment [8] is described as follows: qHTS assay for small molecule activators of the heat shock response signaling pathway (AID 743210; active = well fitted activation curve with a large enough effect in the signal ratio in the repeat runs, with a control signal flat, not every such curve was filed as active; the % refers to the signal ratio; also: series mostly up to about 63 µM). Summed up: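 Heat shock element–beta-lactamase HeLa reporter cells; qHTS with compounds for 5 h at 37 C; detection by FRET substrate fluorescence after 2.5 h at RT.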
The target of experiment [9] is Peroxisome proliferator-activated receptor gamma (Homo sapiens) (UniProt P37231). The experiment is described as follows: qHTS assay to identify small molecule agonists of the peroxisome proliferator-activated receptor gamma (PPARg) signaling pathway (AID 743094; active = well fitted activation curve with a large enough effect in the signal ratio in the repeat runs, not every such curve was filed as active; the % refers to the signal ratio). Summed up:
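Agonism was assessed in a beta-lactamase reporter system, HEK293H cells with a stably integrated UAS-bla construct under PPARg control; the 17 h treatment at 37C preceded a 1 h room-temperature FRET substrate read.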

The nature of experiment [10]: qHTS assay for small molecule agonists of the antioxidant response element (ARE) signaling pathway - cell viability counter screen (AID 743203; calls by dose curve; also: nearly all actives have a fitted effect of over 55% in size; also: potency is read from the fitted curve at half-maximal effect). In outline: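 ATP content via CellTiter-Glo luminescence served as the viability measure. Cells: ARE-bla HepG2, 2,000 per well. Exposure: 16 hrs, 37C/5% CO2.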

Aryl hydrocarbon receptor (Homo sapiens), sequence (P35869 whole entry, looked up): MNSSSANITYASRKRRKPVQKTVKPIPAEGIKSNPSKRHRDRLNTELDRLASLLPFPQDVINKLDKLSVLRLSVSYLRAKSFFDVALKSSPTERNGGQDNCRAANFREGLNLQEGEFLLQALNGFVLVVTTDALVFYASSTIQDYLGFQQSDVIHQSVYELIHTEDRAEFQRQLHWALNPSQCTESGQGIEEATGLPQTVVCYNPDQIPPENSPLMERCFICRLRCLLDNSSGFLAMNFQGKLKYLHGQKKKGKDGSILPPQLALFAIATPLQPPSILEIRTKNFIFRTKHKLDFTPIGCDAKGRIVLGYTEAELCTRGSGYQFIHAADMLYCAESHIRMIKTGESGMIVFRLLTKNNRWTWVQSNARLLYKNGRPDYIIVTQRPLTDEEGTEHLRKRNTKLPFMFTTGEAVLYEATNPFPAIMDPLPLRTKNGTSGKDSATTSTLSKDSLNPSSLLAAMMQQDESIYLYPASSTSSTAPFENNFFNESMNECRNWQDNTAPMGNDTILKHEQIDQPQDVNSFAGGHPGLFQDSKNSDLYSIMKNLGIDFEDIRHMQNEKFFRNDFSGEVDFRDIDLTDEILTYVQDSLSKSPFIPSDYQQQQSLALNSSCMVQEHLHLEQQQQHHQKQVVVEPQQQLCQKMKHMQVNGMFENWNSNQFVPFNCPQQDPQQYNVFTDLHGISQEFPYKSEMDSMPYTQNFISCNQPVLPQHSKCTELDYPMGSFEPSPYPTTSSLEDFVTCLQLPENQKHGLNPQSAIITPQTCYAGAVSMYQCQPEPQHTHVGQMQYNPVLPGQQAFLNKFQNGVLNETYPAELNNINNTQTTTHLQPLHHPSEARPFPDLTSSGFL

Consider `CCCCCc1ccco1`, for which the Potency result in experiment [1], in experiment [2], in experiment [3] and in experiment [4] was “inactive” throughout.

For `CC(C)N=C=NC(C)C`, the Potency result in experiment [1], in [2], in experiment [3], in [5], in [4] and in experiment [6] was “inactive” throughout. Also, the Potency entry in experiment [7] and in experiment [8] was “inactive” throughout.

`O=[N+]([O-])C1(Br)COCOC1`: the results for the Potency in experiment [1] and in experiment [7] were 43.3 µM (active) and 49 µM (active), respectively. In addition, the Potency result in experiment [2] and in [3] was “inactive” in each case. Also, the outcome in experiment [9] was inactive.

As for `c1ccc(CNc2ncnc3c2ncn3C2CCCCO2)cc1` (stereo unspecified), the Potency entry in experiment [1], in experiment [3], in [4], in experiment [7] and in experiment [8] was “inactive” each time. Also, the Potency in experiment [2] is 8.63 µM (active). For the same compound, in [9], the outcome was inactive.

Take `O=C(O)CO`: the Potency result in experiment [1], in experiment [2], in experiment [3], in experiment [5], in experiment [4] and in experiment [10] was “inactive” in each case. For the same compound, the Potency entry in experiment [7] and in [8] was “inactive” throughout.

As for `CC(C)(C)CCCCCCOC(=O)c1ccccc1C(=O)OCCCCCCC(C)(C)C`, the Potency result in experiment [1], in [2], in [3], in [5], in [4] and in [7] was “inactive” in each case. The Potency result in [8] is “inactive”.

Take `COc1ccc(-c2cc(C(F)F)nn2-c2ccc(S(N)(=O)=O)cc2)cc1F`: the Potency entry in [1], in experiment [2], in experiment [3], in experiment [4], in experiment [10] and in [7] was “inactive” in each case. For the same compound, in [8], the Potency result is “inactive”. The compound was called inactive in experiment [9].

With `Cc1cn([C@H]2C[C@H](F)[C@@H](CO)O2)c(=O)[nH]c1=O`, the Potency result in experiment [1], in experiment [2], in experiment [3], in experiment [5], in experiment [4] and in experiment [6] was “inactive” in each case. For the same compound, the Potency entry in experiment [10], in [7] and in experiment [8] was “inactive” throughout.

As to `COC(CC(C)CCCC(C)(C)O)OC` (stereo unspecified), the Potency result in experiment [1], in experiment [2], in experiment [3], in experiment [4], in [6] and in [10] was “inactive” in each case. Besides, the Potency result in experiment [7] and in experiment [8] was “inactive” in each case.

As for `C[C@H](CS)C(=O)N1CCC[C@H]1C(=O)O`, the Potency entry in [1], in experiment [2], in experiment [3], in experiment [4], in experiment [6] and in experiment [10] was “inactive” throughout. For the same compound, the Potency entry in experiment [7] and in experiment [8] was “inactive” throughout.

As for `O=C(Oc1ccccc1)c1ccc2ccccc2c1O`, the Potency entry in [1], in experiment [2], in experiment [3], in experiment [5], in [6] and in experiment [10] was “inactive” each time. For the same compound, the Potency entry in experiment [7] and in experiment [8] was “inactive” each time.

Consider `CCN(CC)CCNC(=O)c1cc(Cl)c(N)cc1OC`, for which the Potency entry in experiment [1], in experiment [2], in experiment [3], in experiment [4], in experiment [6] and in experiment [10] was “inactive” in each case. For the same compound, the Potency result in experiment [7] and in experiment [8] was “inactive” in each case.

Regarding `CC(=O)NNC(C)=O`, the Potency entry in experiment [1], in experiment [2], in experiment [3], in experiment [4], in experiment [6] and in experiment [10] was “inactive” in each case. Further, the Potency entry in experiment [7] was “inactive”.

Turning to `CC1CCC(C(C)CS)CC1S` (stereo unspecified), the Potency entry in experiment [1], in experiment [2] and in [3] was “inactive” throughout. In addition, the call in [9] was inactive. The results for the Potency in experiment [10] and in experiment [7] were 15.4 µM (active) and 38.9 µM (active), respectively.

Regarding `CC(C(=O)O)c1ccc(C(=O)c2cccs2)cc1` (stereo unspecified), the Potency result in [1], in experiment [2], in experiment [3], in experiment [4], in experiment [6] and in [7] was “inactive” throughout. Also, the Potency result in experiment [8] was “inactive”.

Take `COC(OC)OC`: the Potency entry in experiment [1], in experiment [2], in experiment [3], in experiment [4], in [6] and in experiment [7] was “inactive” each time. In [8], the Potency result is “inactive”.

Regarding `CCOC(=O)C(C)O` (stereo unspecified), the Potency entry in experiment [1], in experiment [2], in experiment [3], in experiment [4], in experiment [6] and in [10] was “inactive” each time. Further, the Potency result in experiment [7] and in experiment [8] was “inactive” in each case.

As to `CC(C)COC(=O)COc1cc(Cl)c(Cl)cc1Cl`, the Potency result in [1], in [2], in experiment [3], in [5], in experiment [4] and in experiment [10] was “inactive” in each case. Further, the Potency entry in experiment [7] and in [8] was “inactive” in each case.

Turning to `Cc1cc(CCC(=O)OCCOCCOCCOC(=O)CCc2cc(C)c(O)c(C(C)(C)C)c2)cc(C(C)(C)C)c1O`, the Potency entry in experiment [1], in experiment [2], in [3], in experiment [4], in [6] and in experiment [7] was “inactive” each time. The Potency result in experiment [8] is “inactive”.

Consider `COc1cc(NC(C)CCCN)c2ncccc2c1` (stereo unspecified), for which the Potency result in experiment [1], in experiment [2], in [3], in [5], in [4] and in experiment [6] was “inactive” in each case. For the same compound, the Potency entry in [10], in experiment [7] and in experiment [8] was “inactive” each time.

As for `CCCCCCC(CO)CCCC` (stereo unspecified), the Potency entry in experiment [1], in [2], in experiment [3], in experiment [6], in experiment [7] and in [8] was “inactive” throughout. Also, the result in experiment [9] was inactive.

In the case of `CC(=O)OC(C)C[N+](C)(C)C` (stereo unspecified), the Potency result in experiment [1], in experiment [2], in [3], in experiment [4], in [6] and in experiment [10] was “inactive” throughout. In addition, the Potency entry in [7] and in experiment [8] was “inactive” each time.

With `CCCCCCCCCCCCCC(=O)OCC(O)CO` (stereo unspecified), the Potency entry in experiment [1], in [2], in experiment [3], in experiment [4], in [6] and in experiment [7] was “inactive” each time. Also, the Potency result in experiment [8] is “inactive”.

With `C[C@@H]1[C@H](O)[C@@H](C)/C=C/C=C\C=C\C=C\C=C\C=C\C=C\[C@H](O[C@@H]2O[C@H](C)[C@@H](O)[C@H](N)[C@@H]2O)C[C@@H]2O[C@](O)(C[C@@H](O)C[C@@H](O)[C@H](O)CC[C@@H](O)C[C@@H](O)CC(=O)O[C@H]1C)C[C@H](O)[C@H]2C(=O)O` (stereo in doubt), the Potency result in experiment [1] is “inactive and 34.4 µM (active)”. The Potency entry in [2], in [3], in [4], in experiment [10], in experiment [7] and in experiment [8] was “inactive” each time. Besides, in experiment [9], the compound was called inactive.

Take `CC1CCCC(=O)C1=O` (stereo unspecified): the Potency result in [1], in [2], in experiment [3], in experiment [5], in [4] and in experiment [6] was “inactive” throughout. The Potency entry in experiment [10], in experiment [7] and in experiment [8] was “inactive” throughout.

With `CC(C)CC(O)CC(C)C`, the Potency entry in [1], in experiment [2], in [3], in experiment [4], in experiment [10] and in [7] was “inactive” in each case. The Potency entry in experiment [8] was “inactive”. Also, in [9], the compound was classed as inactive.

For the compound `O=C(O)CCS`, the Potency entry in [1], in experiment [2], in experiment [3], in experiment [4], in experiment [6] and in experiment [10] was “inactive” in each case. For the same compound, the Potency result in [8] is “inactive”.

As for `NC(=O)CCCCC(N)=O`, the Potency result in experiment [1], in [2], in experiment [3], in experiment [5], in experiment [4] and in [10] was “inactive” each time. Moreover, the Potency entry in experiment [7] and in [8] was “inactive” in each case.

On to `CC(C)C(=O)OCCOc1ccccc1`, for which the Potency entry in experiment [1], in [2], in [3], in experiment [5], in experiment [4] and in experiment [6] was “inactive” each time. Further, the Potency result in experiment [10], in [7] and in [8] was “inactive” each time.

Regarding `CCOCCC(=O)OCC`, the Potency result in experiment [1], in experiment [2], in experiment [3], in [5], in experiment [4] and in experiment [6] was “inactive” in each case. For the same compound, the Potency result in [10], in experiment [7] and in [8] was “inactive” throughout.

Regarding `C[C@@H]1C[C@H]2[C@@H]3CCC4=CC(=O)C=C[C@]4(C)[C@@]3(F)[C@@H](O)C[C@]2(C)[C@@]1(O)C(=O)COP(=O)(O)O`, the Potency entry in experiment [1], in [2], in experiment [3], in experiment [5], in experiment [4] and in [6] was “inactive” each time. For the same compound, the Potency result in experiment [10], in experiment [7] and in [8] was “inactive” in each case.
